Assay outcomes as filed in PubChem BioAssay.
Sfp PPTase inh: blocks B. subtilis Sfp PPTase activity | hit rate 3.5% among 310,000 | AID 1490 | Biochemical Sfp PPTase activity, qHTS | Potency, µM, for the others: largest response in the series, negative = inhibition, most hits filed as inhibitors;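 further: the enzyme is Sfp with the accession as filed and its product quenches rhodamine fluorescence; potency means the concentration at half of the fitted maximal effect; 0% = enzyme reaction without inhibitor and -100% = no enzyme wells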
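Sfp 15 nM + cpd, 15 min RT; start w/ rhodamine-CoA 5 uM, BHQ-2-YbbR 12.5 uM (final); 50 mM Hepes pH 7.6, 10 mM MgCl2, 0.01% NP-40, 0.01% BSA; read 525/598 nm at 0 and 30 min.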
JMJD2A Tudor: blocks the human JMJD2A Tudor domain; O75164; AlphaScreen JMJD2A-Tudor / H3K4me3 peptide binding; Potency, µM (titrated, usually from 114 µM), without a hit: top-dose activity change, negative = inhibition, usual class: inhibitors; hit rate 4.4% among 390,000; AID 504339; further: potency means the concentration at half of the fitted maximal effect; on the % scale 0 is the no-effect control and ±100 the full control effect; nearly all actives have a fitted effect of over 50% in size
L3MBTL1 block: blocks human L3MBTL1; AID 485360; Potency, µM (top dose mostly 57.1 µM), inactives show at the highest dose activity, negative = inhibition, usual class: inhibitors; AlphaScreen L3MBTL1–H3K9me1 peptide binding; hit rate 0.66% among 230,000; further: potency means the concentration at half of the fitted maximal effect; on the % scale 0 is the no-effect control and ±100 the full control effect; nearly all actives have a fitted effect of over 60% in size
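L3MBTL1 (50 nM) pre-complexed 30 min with biotinylated H3(1-15)K9me1 peptide (75 nM), then compounds added for 30 min at room temperature; AlphaScreen streptavidin donor/nickel chelate acceptor beads (10 ug/mL final) read after 30 min dark incubation.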
HP1b chromo inh: blocks HP1-beta chromodomain binding to methylated histone tails | AlphaScreen HP1-beta / biotin-H3K9me3 peptide binding | Potency, µM (highest dose often 114 µM), for inactives: at the top dose activity change, negative = inhibition, hits mostly inhibitors | hit rate 0.56% among 390,000 | AID 540317; further: potency means the concentration at half of the fitted maximal effect; nearly all actives have a fitted effect of over 70% in size
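AlphaScreen: HP1-beta (50 nM) preformed 30 min with biotin-H3(1-18)K9me3 peptide (50 nM) in PBS pH 7.4, 0.01% Tween-20. Compound added for 30 min at RT, then streptavidin donor/nickel chelate acceptor beads (10 ug/mL) for 30 min.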
G9a block: blocks human histone lysine methyltransferase G9a; Potency, µM (titrated, usually from 102 µM), without a hit: at the top dose activity, negative = inhibition, actives largely listed as inhibitors; Q96KQ7; G9a H3K9 monomethylation, AlphaScreen, 2 h; hit rate 8.8% among 350,000; further: potency means the concentration at half of the fitted maximal effect; on the % scale 0 is the no-effect control and ±100 the full control effect; nearly all actives have a fitted effect of over 75% in size
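Compounds were preincubated with 20 nM G9a for 15 min, after which biotinylated H3K9 peptide (500 nM) and SAM (20 uM) started a 2 h room-temperature reaction. Monomethylated product was quantified by antibody-based AlphaScreen chemiluminescence.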
BAZ2B block: BAZ2B (human) inhibition. Potency, µM (series often up to 114 µM), inactives show at the highest dose activity change, negative = inhibition, hits mostly inhibitors. AlphaScreen BAZ2B-H3K14Ac peptide displacement. AID 504333. hit rate 4.4% among 360,000. Q9UIF8; further: potency means the concentration at half of the fitted maximal effect; on the % scale 0 is the no-effect control and ±100 the full control effect; nearly all actives have a fitted effect of over 60% in size
Target sequence (Q9UIF8 whole entry, looked up): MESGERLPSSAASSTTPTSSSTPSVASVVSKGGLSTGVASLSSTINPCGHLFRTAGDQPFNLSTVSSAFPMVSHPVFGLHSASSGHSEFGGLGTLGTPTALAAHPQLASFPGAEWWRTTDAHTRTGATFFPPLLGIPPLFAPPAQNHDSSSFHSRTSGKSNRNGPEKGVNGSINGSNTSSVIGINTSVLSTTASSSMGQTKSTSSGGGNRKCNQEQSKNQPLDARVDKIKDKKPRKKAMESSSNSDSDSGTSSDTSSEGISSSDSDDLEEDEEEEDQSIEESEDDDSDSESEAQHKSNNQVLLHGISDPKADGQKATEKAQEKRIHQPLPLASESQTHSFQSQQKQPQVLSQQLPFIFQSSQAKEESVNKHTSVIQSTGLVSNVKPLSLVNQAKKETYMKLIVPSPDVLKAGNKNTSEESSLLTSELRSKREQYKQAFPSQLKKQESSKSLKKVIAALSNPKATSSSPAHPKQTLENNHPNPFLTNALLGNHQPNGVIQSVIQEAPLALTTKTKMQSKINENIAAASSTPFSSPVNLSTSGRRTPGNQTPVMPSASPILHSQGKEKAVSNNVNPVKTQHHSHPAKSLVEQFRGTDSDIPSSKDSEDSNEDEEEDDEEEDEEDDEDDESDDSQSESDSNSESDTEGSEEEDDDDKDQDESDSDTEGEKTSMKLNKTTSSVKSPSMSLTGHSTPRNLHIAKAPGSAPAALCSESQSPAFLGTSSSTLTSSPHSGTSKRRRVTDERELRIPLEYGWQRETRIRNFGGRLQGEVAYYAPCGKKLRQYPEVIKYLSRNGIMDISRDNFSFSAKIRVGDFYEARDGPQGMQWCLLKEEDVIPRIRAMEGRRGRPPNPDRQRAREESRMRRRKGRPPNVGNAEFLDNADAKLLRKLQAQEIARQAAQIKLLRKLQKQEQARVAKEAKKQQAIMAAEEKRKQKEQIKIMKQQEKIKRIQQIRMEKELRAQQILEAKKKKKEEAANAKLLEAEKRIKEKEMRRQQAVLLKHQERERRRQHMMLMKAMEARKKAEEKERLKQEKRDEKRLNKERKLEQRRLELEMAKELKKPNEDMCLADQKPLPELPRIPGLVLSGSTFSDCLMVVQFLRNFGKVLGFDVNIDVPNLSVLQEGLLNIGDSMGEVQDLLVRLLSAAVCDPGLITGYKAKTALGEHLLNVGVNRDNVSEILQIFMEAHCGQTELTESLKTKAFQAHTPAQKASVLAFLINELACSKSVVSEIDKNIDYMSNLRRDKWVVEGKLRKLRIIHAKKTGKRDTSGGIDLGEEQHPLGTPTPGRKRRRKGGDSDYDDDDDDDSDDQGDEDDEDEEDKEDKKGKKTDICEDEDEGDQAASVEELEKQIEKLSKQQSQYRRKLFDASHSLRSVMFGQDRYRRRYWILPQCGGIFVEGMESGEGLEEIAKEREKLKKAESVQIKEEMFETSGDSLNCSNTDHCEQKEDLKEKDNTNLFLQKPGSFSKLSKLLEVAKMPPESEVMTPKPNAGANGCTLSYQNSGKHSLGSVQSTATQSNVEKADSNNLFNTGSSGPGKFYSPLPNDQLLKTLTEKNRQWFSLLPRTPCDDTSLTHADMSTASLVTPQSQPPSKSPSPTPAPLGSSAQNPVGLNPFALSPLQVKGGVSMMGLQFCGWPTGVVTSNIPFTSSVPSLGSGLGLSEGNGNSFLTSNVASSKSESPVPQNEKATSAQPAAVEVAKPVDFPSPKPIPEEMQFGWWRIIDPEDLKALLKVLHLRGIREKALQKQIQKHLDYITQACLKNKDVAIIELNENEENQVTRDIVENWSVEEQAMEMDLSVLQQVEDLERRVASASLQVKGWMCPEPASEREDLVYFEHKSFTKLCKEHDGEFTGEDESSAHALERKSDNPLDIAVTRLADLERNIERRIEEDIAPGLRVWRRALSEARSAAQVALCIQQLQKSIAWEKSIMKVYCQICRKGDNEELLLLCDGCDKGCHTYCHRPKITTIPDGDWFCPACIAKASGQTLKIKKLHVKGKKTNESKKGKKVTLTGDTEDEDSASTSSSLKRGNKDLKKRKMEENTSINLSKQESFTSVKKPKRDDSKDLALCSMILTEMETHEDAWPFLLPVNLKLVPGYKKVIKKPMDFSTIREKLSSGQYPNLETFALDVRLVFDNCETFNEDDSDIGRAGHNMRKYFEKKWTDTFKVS
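Inhibition is scored as reduced AlphaScreen emission. The BAZ2B/b-H3(5-23)K14Ac complex (50 nM each) in PBS pH 7.4, 0.01% Tween-20 meets compound (up to 110 uM) for 30 min at RT before bead addition.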
12-hLO 8HQ R1: confirmation of human 12-lipoxygenase inhibitors, 8HQ series round 1. shares compounds with BAZ2B block. hit rate 60% among 35. purified 12-hLO, cuvette UV 234 nm product formation. Potency, µM, actives largely listed as inhibitors;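 active means compounds that slowed 12-hLO product formation enough to yield a measured IC50 potency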
JMJD2E inh: inhibitors of human JMJD2E demethylase, 8HQ series round 1. shares compounds with BAZ2B block. JMJD2E demethylase, FDH-coupled NADH fluorescence (FDH is formaldehyde dehydrogenase). Potency, µM (doses to about 57 µM), for inactives: top-dose activity, negative = inhibition, usual class: inhibitors. hit rate 89% among 130
ME-1 prolif: ME-1 cell growth inhibition | shares compounds with BAZ2B block | hit rate 20% among 140 | ME-1 cell proliferation, ATP luminescence, 48 h | Potency, µM (highest dose often 56.1 µM), for inactives: at the highest dose activity change, negative = inhibition, hits mostly inhibitors
The depositor's hits bear a star; i = inactive; ? = inconclusive; / = no result shown; [ ] = remark or other dose. Hits are enriched below; roughly 12% of the tested compounds scored in any of these assays. Unless noted, the call rests on the fitted dose curve; in most records, active means well fitted curve in the direction sought with a large enough effect; inconclusive means small, poorly fitted or top-dose-only effect, or another doubt; inactive means no such curve, though single readings can be large; an effect the other way counts as inactive or inconclusive.

SMILES | Sfp PPTase inh | JMJD2A Tudor | L3MBTL1 block | HP1b chromo inh | G9a block | BAZ2B block | ME-1 prolif | others
Nc1nc(-c2ccccc2)c(N=Nc2ccccc2Cl)s1 | -3.5% | 12.6µM* | 28.2µM* | 17.8µM* | 10µM* | 10µM* | -13.9%[25.6 µM]
CC(=O)NC(C)c1cc(Cl)c2cccnc2c1O (stereo not drawn) | / | 79.4µM* | ? | 27.4% | 27.1%[12.7 µM] | 35.5µM* | / | 12-hLO 8HQ R1=i;JMJD2E inh=28.9µM*
Nc1nc(-c2ccccc2)c(N=Nc2cccc3ccccc23)s1 | 13.0% | 11.2µM* | 17.8µM* | ? | 10µM* | 8.91µM* | -10.4%[25.6 µM]
COCc1cc(O)c(O)c(O)c1-c1c(COC)cc(O)c(O)c1O | 7.94µM* | / | / | / | 1µM* | / | -26.5%
O=S1(=O)CCC(NC(=S)NC2CCS(=O)(=O)C2)C1 (stereo not drawn) | 4.9% | -2.4% | 1.7% | 25.6% | -1.2%[59 µM] | -31.4% | /
COc1cc(O)c2c(c1)oc(=O)c1c3cc(O)c(O)cc3oc21 | 10µM* | / | / | / | / | / | 31.6µM*
CC(=O)c1ccc2noc(-c3ccc(Cl)cc3)c2c1 | -4.1% | -14.0% | / | 35.8% | ? | -13.3% | /
Cc1cccc(NC(=S)N(CCN(C)C)C(C)c2ccccn2)c1 (stereo not drawn) | 3.5% | -10.4% | / | 25.1% | 21.8%[12.7 µM] | 56.2µM* | -7.8%[25.6 µM]
COc1ccccc1NC(=O)C1CCC(CNS(=O)(=O)c2ccc3c(c2)CC(C)N3C(C)=O)CC1 (stereo not drawn) | / | 8.8% | / | 27.8% | -5.0%[59 µM] | -16.0% | /
CCc1cccc(NC(=O)CCCCCC2NC(=O)NC2C)c1 (stereo not drawn) | 20.4% | 0.316µM* | / | 0.794µM* | 1.26µM* | 0.794µM* | -16.4%
CCc1c(C)nc(SCc2nc(-c3ccccc3)no2)[nH]c1=O | / | -3.6% | / | 52.5%[57 µM] | -2.5%[59 µM] | -1.8% | /
CC(C)c1cccc(C(C)C)c1NC(=O)CCl | 17.3% | -8.7% | 4.4% | 33.1% | 0.2% | 1.4% | /
COc1ccc(CNC(=O)[C@@H](C)NC(=O)[C@@H]2Cc3ccccc3CN2)cc1 | 12.1% | 0.0% | 4.0% | 34.6% | 5.9% | -3.6% | /
O=C(O)c1cc(O)c2c(c1)[C@H]([C@H]1c3cc(C(=O)O)cc(O)c3C(=O)c3c(O[C@@H]4OC(CO)C(O)C(O)C4O)cccc31)c1cccc(O[C@@H]3OC(CO)C(O)C(O)C3O)c1C2=O (stereo partly drawn) | 56.2µM* | / | / | / | -148.0%[2.33 µM] | / | -18.6%
Cc1cc(C)nc(SCC(=O)NC2CCCC2)n1 | 11.8% | 1.0% | 9.2% | 14.8% | 2.7% | -1.8% | /
CCC(=O)NC(C)c1cc(Cl)c2cccnc2c1O (stereo not drawn) | / | 79.4µM* | ? | 44.4% | 37.1%[12.7 µM] | 31.6µM* | / | 12-hLO 8HQ R1=50µM*;JMJD2E inh=28.9µM*
CC(=O)NC(C)c1cc(F)c2cccnc2c1O (stereo not drawn) | / | 79.4µM* | ? | 36.8% | ? | 22.4µM* | / | 12-hLO 8HQ R1=i;JMJD2E inh=22.9µM*
CCC(=O)N1CCc2cc(CNS(=O)(=O)c3cc(OC)ccc3OC)ccc21 | / | -6.8% | / | 23.9% | 8.8%[59 µM] | 25.9% | /
O=C(NC(=S)NNC(=O)c1ccccc1O)c1ccco1 | -8.3% | 35.5µM* | -16.6% | 1.5% | ? | ? | ?
CCC(=O)NC(C)c1cc(Cl)c2ccccc2c1O (stereo not drawn) | / | 0.7% | 3.9% | 40.8% | 9.2%[0.501 µM] | -2.2% | /
O=C(O)C1CCCCC1C(=O)N1CCCC1 (stereo not drawn) | 27.2% | -1.4% | 7.1% | 39.5% | 7.2% | -0.5% | /
